# Assay results published in the supplement of paper PMC4709259.
# Where a name gives a salt, the structure may show the parent alone. ± gives the standard deviation.
# Experiments:
# Jurkat [1] = test: mean cell size (FSC-A) relative to DMSO control (fraction of control); higher = larger cells; conditions: 48 h
# Method in brief: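 Jurkat cells seeded at 600 cells/µl were incubated 1 h, then exposed for 48h to the Enzo Screen-Well FDA Approved Drug Library v2.0 at 25µM in 0.9% (v/v) final DMSO. Drugs that cut counts below 20% of controls were diluted 10-fold and retested, down to 25nM. Cell count and mean cell size (forward scatter area) were read on an Accuri C6 flow cytometer, relative to solvent-only controls. Plates held 6-12 controls; values are means of 3 biological replicates.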
# Jurkat [2] = test: cell count relative to DMSO control (fraction of control); higher = more cells (less growth inhibition); conditions: 48 h
SMILES,mean cell size (Jurkat [1]),cell count (Jurkat [2])
C[C@]12CC[C@@H]3c4ccc(O)cc4C[C@@H](CCCCCCCCC[S+]([O-])CCCC(F)(F)C(F)(F)F)[C@H]3[C@@H]1CC[C@@H]2O (stereo partly specified) [Fulvestrant] (concentration: 25 µM),0.942 ± 0.0098,0.862 ± 0.061
Oc1ncnc2[nH]ncc12 [Allopurinol] (concentration: 25 µM),0.965 ± 0.013,0.701 ± 0.13
C=C[C@H]1CN2CC[C@H]1C[C@H]2[C@H](O)c1ccnc2ccc(OC)cc12 [Quinine·HCl·H2O] (concentration: 25 µM),1.06 ± 0.055,0.637 ± 0.18
CC(C)(C)NCC(O)c1cc(O)cc(O)c1 (stereo unspecified) [Terbutaline Hemisulfate] (concentration: 25 µM),0.92 ± 0.066,0.503 ± 0.057
COC(=O)C1=C(C)NC(C)=C(C(=O)OC)C1c1ccccc1[N+](=O)[O-] [Nifedipine] (concentration: 2.5 µM),1.02 ± 0.036,0.92 ± 0.1
C=CC[C@@H]1/C=C(\C)C[C@H](C)C[C@H](OC)[C@H]2O[C@@](O)(C(=O)C(=O)N3CCCC[C@H]3C(=O)O[C@H](/C(C)=C/[C@@H]3CC[C@@H](O)[C@H](OC)C3)[C@H](C)[C@@H](O)CC1=O)[C@H](C)C[C@@H]2OC [Tacrolimus (Fk506)] (concentration: 25 µM),0.83 ± 0.065,0.408 ± 0.045
C[C@@H](O[C@H]1OCCN(Cc2n[nH]c(=O)[nH]2)[C@H]1c1ccc(F)cc1)c1cc(C(F)(F)F)cc(C(F)(F)F)c1 [Aprepitant] (concentration: 2.5 µM),1.08 ± 0.022,0.651 ± 0.024
O=C(CCCN1CC=C(n2c(=O)[nH]c3ccccc32)CC1)c1ccc(F)cc1 [Droperidol] (concentration: 25 µM),0.962 ± 0.032,0.812 ± 0.095
CCCN(CCC)CCc1cccc2c1CC(=O)N2 [Ropinirole·HCl] (concentration: 25 µM),0.974 ± 0.012,0.958 ± 0.1
C[C@H](CCC(=O)O)[C@H]1CC[C@H]2[C@@H]3[C@H](O)C[C@@H]4C[C@H](O)CC[C@]4(C)[C@H]3CC[C@]12C [Chenodiol (Chenodeoxycholic Acid)] (concentration: 25 µM),0.946 ± 0.037,0.838 ± 0.13
CNCCCC1c2ccccc2C=Cc2ccccc21 [Protriptyline·HCl] (concentration: 25 µM),1.05 ± 0.019,0.821 ± 0.056
C=C1/C(=C\C=C2/CCC[C@]3(C)[C@@H]([C@H](C)/C=C/[C@@H](O)C4CC4)CC[C@@H]23)C[C@@H](O)C[C@@H]1O [Calcipotriene] (concentration: 25 µM),0.933 ± 0.064,0.654 ± 0.08
CC(C)(O)c1ccccc1CC[C@@H](SCC1(CC(=O)O)CC1)c1cccc(/C=C/c2ccc3ccc(Cl)cc3n2)c1 [Montelukast·Na] (concentration: 25 µM),1.02 ± 0.077,0.476 ± 0.16
CCCCNc1cc(C(=O)O)cc(S(N)(=O)=O)c1Oc1ccccc1 [Bumetanide] (concentration: 25 µM),0.952 ± 0.015,0.863 ± 0.022
Cc1nc2n(c(=O)c1CCN1CCC(c3noc4cc(F)ccc34)CC1)CCCC2 [Risperidone] (concentration: 25 µM),0.95 ± 0.051,0.809 ± 0.13
CN(C)[C@@H]1C(=O)C(C(N)=O)=C(O)[C@@]2(O)C(=O)C3=C(O)c4c(O)ccc(Cl)c4[C@@H](O)[C@H]3C[C@@H]12 [Demeclocycline·HCl] (concentration: 25 µM),0.811 ± 0.028,0.219 ± 0.039
Cc1cccc(CN2CCN(C(c3ccccc3)c3ccc(Cl)cc3)CC2)c1 (stereo unspecified) [Meclizine Dihydrochloride] (concentration: 25 µM),0.965 ± 0.024,0.703 ± 0.088
Cc1ccsc1C(=CCCN1CCC[C@@H](C(=O)O)C1)c1sccc1C [Tiagabine·HCl] (concentration: 25 µM),0.936 ± 0.064,0.839 ± 0.013
Nc1cccc2c1CN(C1CCC(=O)NC1=O)C2=O (stereo unspecified) [Lenalidomide] (concentration: 25 µM),0.951 ± 0.021,1.03 ± 0.11
COc1ccccc1Oc1c(NS(=O)(=O)c2ccc(C(C)(C)C)cc2)nc(-c2ncccn2)nc1OCCO [Bosentan] (concentration: 25 µM),0.975 ± 0.018,0.675 ± 0.068
CN(C)c1cc(NC(=O)CNC(C)(C)C)c(O)c2c1C[C@H]1C[C@H]3[C@H](N(C)C)C(=O)C(C(N)=O)=C(O)[C@@]3(O)C(=O)C1=C2O [Tigecycline] (concentration: 25 µM),1.01 ± 0.051,0.784 ± 0.06
Clc1ccc(COC(Cn2ccnc2)c2ccc(Cl)cc2Cl)cc1 (stereo unspecified) [Econazole Nitrate] (concentration: 25 µM),0.959 ± 0.03,0.774 ± 0.096
Cc1ccc(N(CC2=NCCN2)c2cccc(O)c2)cc1 [Phentolamine·HCl] (concentration: 25 µM),1.09 ± 0.072,0.612 ± 0.16
Cn1c2ncnc-2c(O)n(C)c1=O [Oxtriphylline] (concentration: 25 µM),0.953 ± 0.021,0.761 ± 0.13

SMILES,mean cell size (Jurkat [1]),cell count (Jurkat [2])
CC(=O)c1ccc(S(=O)(=O)NC(=O)NC2CCCCC2)cc1 [Acetohexamide] (concentration: 25 µM),1.02 ± 0.063,0.723 ± 0.068
CC[C@H](C)C(=O)O[C@H]1C[C@H](O)C=C2C=C[C@H](C)[C@H](CC[C@@H](O)C[C@@H](O)CC(=O)O)[C@H]21 [Pravastatin·Na] (concentration: 25 µM),1.07 ± 0.028,0.771 ± 0.15
CCC1=C[C@@H]2CN(C1)Cc1c([nH]c3ccccc13)[C@@](C(=O)OC)(c1cc3c(cc1OC)N(C)[C@H]1[C@@](O)(C(=O)OC)[C@H](OC(C)=O)[C@]4(CC)C=CCN5CC[C@]31[C@@H]54)C2 [Vinorelbine] (concentration: 250 nM),0.941 ± 0.031,0.559 ± 0.048
Nc1ncn([C@@H]2O[C@H](CO)[C@@H](O)[C@H]2O)c(=O)n1 [Azacitidine] (concentration: 25 µM),0.9766 ± 0.0047,0.668 ± 0.11
CC(=O)OC[C@H]1O[C@@H]([S-])[C@H](OC(C)=O)[C@@H](OC(C)=O)[C@@H]1OC(C)=O.CCP(CC)CC.[Au+] [Auranofin] (concentration: 250 nM),0.9833 ± 0.0086,0.762 ± 0.058
CC1(C)O[C@@H]2C[C@H]3[C@@H]4CCC5=CC(=O)C=C[C@]5(C)[C@H]4[C@@H](O)C[C@]3(C)[C@]2(C(=O)CO)O1 [Desonide] (concentration: 25 µM),0.948 ± 0.027,0.857 ± 0.014
CCN(CC)CCNC(=O)c1ccc(N)cc1 [Procainamide·HCl] (concentration: 25 µM),1.03 ± 0.025,0.935 ± 0.17
COc1c(C)c2c(c(O)c1C/C=C(\C)CCC(=O)O)C(=O)OC2 [Mycophenolic Acid] (concentration: 2.5 µM),1.01 ± 0.014,0.225 ± 0.05
Cc1cccc(C)c1OCC(C)N (stereo unspecified) [Mexiletine·HCl] (concentration: 25 µM),0.983 ± 0.012,0.719 ± 0.014
CC1(C)O[C@@H]2C[C@H]3[C@@H]4C[C@H](F)C5=CC(=O)C=C[C@]5(C)[C@@]4(F)[C@@H](O)C[C@]3(C)[C@]2(C(=O)CO)O1 [Fluocinolone Acetonide] (concentration: 25 µM),0.958 ± 0.037,0.55 ± 0.08
CC(C)Cc1ccc(C(C)C(=O)O)cc1 (stereo unspecified) [Ibuprofen] (concentration: 25 µM),0.955 ± 0.011,0.765 ± 0.077
C[C@]12CC[C@@H]3c4ccc(OS(=O)(=O)O)cc4CC[C@H]3[C@@H]1CCC2=O [Estropipate] (concentration: 25 µM),1.06 ± 0.069,0.747 ± 0.21
CC[C@@H]1/C=C(\C)C[C@H](C)C[C@H](OC)[C@H]2O[C@@](O)(C(=O)C(=O)N3CCCC[C@H]3C(=O)O[C@H](/C(C)=C/[C@@H]3CC[C@H](Cl)[C@H](OC)C3)[C@H](C)[C@@H](O)CC1=O)[C@H](C)C[C@@H]2OC [Pimecrolimus] (concentration: 25 µM),0.822 ± 0.021,0.692 ± 0.099
Cc1oncc1C(=O)Nc1ccc(C(F)(F)F)cc1 [Leflunomide] (concentration: 25 µM),1.07 ± 0.025,0.606 ± 0.038
CCOC(=O)c1ccc(C#Cc2ccc3c(c2)C(C)(C)CCS3)nc1 [Tazarotene] (concentration: 25 µM),0.894 ± 0.021,0.698 ± 0.18
C[C@]12C=CC(=O)C=C1CC[C@@H]1[C@@H]2C(=O)C[C@@]2(C)[C@H]1CC[C@]2(O)C(=O)CO [Prednisone] (concentration: 25 µM),1 ± 0.042,0.689 ± 0.13
NC(=O)N1c2ccccc2C=Cc2ccccc21 [Carbamazepine] (concentration: 25 µM),0.955 ± 0.044,1.14 ± 0.065
CC(=O)Nc1c(I)c(NC(C)=O)c(I)c(C(=O)O)c1I [Diatrizoate Meglumine] (concentration: 25 µM),0.99 ± 0.021,0.846 ± 0.085
CC(=O)N[C@H]1[C@H]([C@H](O)[C@H](O)CO)OC(C(=O)O)=C[C@@H]1NC(=N)N [Zanamivir] (concentration: 25 µM),0.993 ± 0.052,0.647 ± 0.18
C[C@H](N)[C@H](O)c1cccc(O)c1 [Metaraminol Bitartrate] (concentration: 25 µM),1.04 ± 0.058,0.774 ± 0.12
OC(c1cc(C(F)(F)F)nc2c(C(F)(F)F)cccc12)C1CCCCN1 (stereo unspecified) [Mefloquine·HCl] (concentration: 2.5 µM),0.9935 ± 0.0057,0.813 ± 0.087
Nc1ccn([C@@H]2CS[C@H](CO)O2)c(=O)n1 [Lamivudine] (concentration: 25 µM),0.995 ± 0.046,0.624 ± 0.13
COc1ccccc1OCC(O)COC(N)=O (stereo unspecified) [Methocarbamol] (concentration: 25 µM),0.969 ± 0.057,0.715 ± 0.14
COC(=O)C1=C(C)NC(C)=C(C(=O)OCCN(C)Cc2ccccc2)C1c1cccc([N+](=O)[O-])c1 (stereo unspecified) [Nicardipine·HCl] (concentration: 25 µM),1.01 ± 0.071,0.568 ± 0.034
